Results filed as inconclusive are left out. Entries that show only a call come without a potency. Active and inactive are the calls of the source. The call rests on the fitted dose curve.

This experiment is described as follows: qHTS assay for small molecules that induce genotoxicity in human embryonic kidney cells expressing luciferase-tagged ATAD5 - cell viability (AID 651634). Further: nearly all actives have a fitted effect of over 25% in size. The following applies: HEK293T ATAD5-luc cells viability, CellTiter-Fluor, 15.5 h; series mostly up to 83.3 µM. The source says: National Center for Advancing Translational Sciences [NCATS]
NIH Chemical Genomics Center [NCGC]
U.S. Environmental Protection Agency [EPA]
National Institutes of Environmental Health Sciences [NIEHS]
National Toxicology Program [NTP]
U.S. Food and Drug Administration [FDA]
Enhanced Level of Genome Instability Gene 1 (ELG1; human ATAD5) protein levels increase in response to various types of DNA damage. Using a luciferase reporter-gene tagged with ElG1, a cell-based assay [developed by Kyungjae Myung, NHGRI, NIH] was used to measure the induction of ATAD5 in human embryonic kidney cells (HEK293T). So, increase in luciferase activity can be used to identify the compounds that cause genetic stress. In addition to genotoxicity, these cells were also used to test for cytotoxicity by measuring the protease activity within live cells.
Tox21 Assay Protocol Summary:
For cytotoxicity screening, 2,000 cells in 5 uL/well were dispensed into white, solid-bottom 1536-well plates using a Multidrop Combi (Thermo Scientific) dispenser. Following transfer of 23 nL compound or DMSO vehicle by a pin tool, the plates were incubated 15.5 hr at 37C and 5% CO2. 1 ul CellTiter-Fluor reagent (Promega, Madison, WI) was then added to each plate and following 30 min incubation at 37C, fluorescence intensity was quantified on a ViewLux CCD-based plate reader.
For orientation: qHTS replaces the single test concentration by a dilution series.
As to `C=CC[N+](C)(C)CC=C`, the Potency result is “inactive”.

For the molecule `CCCCC(C=O)CC` (stereo not given), the Potency entry is “inactive”.

As to `CCNc1cccc(C)c1`, the Potency result is “inactive”.

`NCCNCCN`: the Potency result is “inactive”.

As to `Clc1ccccn1`, the Potency entry is “inactive”.

On to `CCCOC(=O)c1ccccc1`, for which the Potency entry is “inactive”.

Take `O=C(O)c1cc2ccccc2cc1O`: the Potency result is “inactive”.

Turning to `CCOC(=O)n1ccn(C)c1=S`, the Potency result was “inactive”.

With `COc1ccc(CCC(C)=O)cc1`, the Potency result is “inactive”.

Consider `CC(=O)OC1CC(C)OC(C)O1` (stereo not given), for which the Potency entry is “inactive”.

As for `C=C(C)CNCC`, the Potency result was “inactive”.

Consider `CC(C)OP(=O)(CP(=O)(OC(C)C)OC(C)C)OC(C)C`, for which the Potency entry is “inactive”.

Consider `Cc1ccc(S(=O)(=O)N=C=O)cc1`, for which the Potency entry is “inactive”.

For `COC(=O)c1cccnc1`, the Potency result is “inactive”.

Take `Cc1ccc2ncccc2c1`: the Potency entry is “inactive”.

Regarding `COc1ccc(N)c(C)c1`, the Potency entry is “inactive”.

In the case of `C=CCc1ccc(OC)c(OC)c1`, the Potency entry was “inactive”.

As to `COc1cc(OC)c(C(=O)CCCN2CCCC2)c(OC)c1`, the Potency entry was “inactive”.

In the case of `O=C(O)c1ccc(C(=O)O)c(C(=O)O)c1`, the Potency result is “inactive”.

Turning to `O=C(O)c1ccc(S(=O)(=O)N(Cl)Cl)cc1`, the Potency result was “inactive”.

For `C=Cc1ccc(C)cc1`, the Potency result was “inactive”.

With `CC(CCl)OP(=O)(OC(C)CCl)OC(C)CCl` (stereo not given), the Potency result was “inactive”.

In the case of `CC1(C)S[C@@H]2[C@H](NC(=O)COc3ccccc3)C(=O)N2[C@H]1C(=O)O`, the Potency result was “inactive”.

On to `CC(C)CC(C)O` (stereo not given), for which the Potency result is “inactive”.

As for `O=C(O)c1ccccc1C(=O)O`, the Potency result is “inactive”.

Regarding `COc1ccccc1OCC(O)CO` (stereo not given), the Potency result was “inactive”.

Regarding `CCOCCOCCOCCO`, the Potency entry was “inactive”.

For the molecule `CC(C)c1cccc(C(C)C)c1`, the Potency entry is “inactive”.

On to `O=C1C(c2[nH]c3ccccc3c2O)=Nc2ccccc21`, for which the Potency entry was “inactive”.

Regarding `CC(=O)c1ccc(O)cc1`, the Potency entry was “inactive”.

For `O=C1c2ccccc2CCc2ccccc21`, the Potency entry was “inactive”.

For the molecule `O=C(OCC1CCC2OC2C1)C1CCC2OC2C1` (stereo not given), the Potency entry was “inactive”.

With `COc1ccc(C)cc1N`, the Potency entry was “inactive”.

`c1ccc(Oc2ccccc2)cc1`: the Potency entry is “inactive”.

For `CCO[Si](CCCN)(OCC)OCC`, the Potency result was “inactive”.

In the case of `CCCCCCCCCCO`, the Potency entry was “inactive”.

For the molecule `CC(C)CCCCCCCOC(=O)CCCCC(=O)OCCCCCCCC(C)C`, the Potency entry is “inactive”.

In the case of `COCCCN`, the Potency result is “inactive”.

In the case of `CN1C(=O)CC[C@H]1c1cccnc1`, the Potency entry was “inactive”.

`CC(C)(C#N)c1cc(Cn2cncn2)cc(C(C)(C)C#N)c1`: the Potency entry was “inactive”.

The values above are taken from PubChem BioAssay (Tox21).
